# An excerpt weighted towards active compounds, which were near 2.4% of everything screened.
# eIF4H inh: human eIF4H binding inhibitors, primary screen, translation initiation inhibitor project, biochemical, uHTS, fluorescence polarization; Eukaryotic translation initiation factor 4H (Homo sapiens), Q15056; 0.94% of 290,000 active; AID 2012, 2009; inhibition, % at 35 µM; eIF4H fluorescence polarization binding assay;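 further: calls also rest on retests at 20 µM and on dose response follow-up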
# PABP1 MLLE inh: inhibitors of PABP1 MLLE–PAM2 peptide binding, primary screen, biochemical, fluorescence polarization, FITC-PAM2, GST-MLLE; Polyadenylate-binding protein 1 (Homo sapiens), P11940; inhibition, % at 20 µM; 0.36% of 360,000 active; AID 588489, 2011; in the data active means inhibition above about 35%, passing the limit was not always enough;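 further: plate controls were DMSO wells with GST-MLLE for no effect and wells lacking GST-MLLE protein for full effect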
# M18AAP inhibitor: PfM18AAP inhibitors, malaria aminopeptidase, primary screen, biochemical, QFRET, recombinant enzyme. M18 aspartyl aminopeptidase (Plasmodium falciparum 3D7). H-Glu-NHMec fluorogenic cleavage. inhibition, % at 7.35 µM. 1.2% of 290,000 active. AID 1822, 2009;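 active means inhibition above the campaign mean inhibition over all tested compounds plus 3 SD, cut at about 28% in these data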;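 further: 0% = plate median of test compound wells and 100% = 2 mM ZnCl2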
# PABP FP inh: PABP poly(A) RNA binding inhibitors, primary screen, biochemical, fluorescence polarization, uHTS | Polyadenylate-binding protein 1 (Homo sapiens), P11940 | inhibition, % at 35 µM | 1% of 290,000 active | AID 2014, 2009;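 further: calls also rest on retests at 20 µM and on dose response follow-up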
# eIF4E-4G inh: eIF4E–eIF4G protein interaction inhibitors, primary screen, biochemical, uHTS, TR-FRET, eIF4GI fragment; 0.37% of 220,000 active; inhibition, % at 21.7 µM; TR-FRET eIF4E-eIF4GI(517-606) binding, 2 h;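 active means inhibition above about 30%, limit read from the data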;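 further: 0% = full FRET control wells and 100% = background wells lacking eIF4GI fragment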
# PERK inhibitor: block of dimerizer-induced PERK translation repression, primary screen, PERK inhibitor project, CHO PERK-DD cells, SEAP luminescence, HTS; Eukaryotic translation initiation factor 2-alpha kinase 3 (Homo sapiens), Q9NZJ5; CHO PERK-DD fusion, SEAP luminescence translation reporter; inhibition, % at 5.6 µM; 0.17% of 220,000 active;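 active means inhibition above the mean inhibition of all tested compounds plus 3 SD, set separately per screening campaign, cut at about 2.9% in these data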;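 further: PERK kinase domain activated by AP20187 dimerizer at 100 nM; 0% = DMSO with dimerizer and 100% = rapamycin at 8.4 µM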
# The depositor's hits bear a star; u = inconclusive; x = no result shown; + = active, no number; [ ] = remark or other dose. Unless noted, how the calls were made is not given here.
SMILES,eIF4H inh,PABP1 MLLE inh,M18AAP inhibitor,PABP FP inh,eIF4E-4G inh,PERK inhibitor
Cc1c(C(=O)C(=O)NCCc2ccc(S(N)(=O)=O)cc2)c2ccccc2n1C,93*,-6,2,+,20,1
CCCN(CCC)c1ccc(/C=C/c2ccc3cc(OCC)ccc3n2)cc1,u,-95,8,41*,12,0
CCC(c1ccc(O)c(O)c1)C(CC)c1ccc(O)c(O)c1 (centres undefined),x,23,x,x,x,x
COc1ccc(-n2c(COc3cccc4ccccc34)nnc2SCC#N)cc1,-7,-3,29*,2,-2,-2
O=C(NC1CC1)C1=C[C@@H](C2CCCCC2)C[C@@H](OCc2ccc(CO)cc2)O1,-6,-7,0,-6,0,1
COc1ccc(C(=O)OCC(=O)NCCN2C(=O)CSC2=O)cc1,0,-12,-9,0,2,1
CCc1nnc(NC(=O)CSc2nnc(CSc3nc(C)cc(C)n3)n2CC)s1,x,x,1,x,x,1
COc1ccc(N2CCN(c3ccc(NC(=O)/C=C\C(=O)O)cc3)CC2)cc1,8,-2,31*,11,x,x
COC(=O)CSc1nc2sc3c(c2c(=O)n1-c1ccc(OC)cc1)CCN(C)C3,-14,-8,16,-3,x,x
O=C(NC1CCCCCC1)C(=S)N1CCOCC1,6,44*,16,-12,0,2
Cc1nc(Oc2ccccc2)c2ccsc2n1,75*,7,2,+,-2,1
CN(C)c1ccc(/C=C(/NC(=O)c2ccccc2)C(=O)NCCCn2ccnc2)cc1,u,-138,8,u,x,x
CCOC(=O)c1cnn(C(=O)c2ccccc2)c1N,-12,-11,-4,-3,45*[fluorescence artefact?],0
O=C(COC(=O)c1cccc(NS(=O)(=O)c2ccc(F)c(F)c2)c1)NC(=O)NC1CCCC1,85,-4,-2,6.1*,-1,0
COc1ccc(-n2c(Cc3cc(=O)[nH]c(=O)[nH]3)nnc2SCC(=O)NC2CCCC2)cc1,30,12,-2,26,-1,0
Cc1cc(/C=N/NC(=O)c2cc3ccccc3o2)c(C)n1C,11,-34,30*,12,x,x
C=C(C)CN(CC)c1nc(N)c(C#N)c(CC#N)c1C#N,84*,5,1,76*,2,0
O=C(Nc1cc(S(=O)(=O)N2CCCC2)ccc1OCC(F)(F)F)c1ccncc1,x,9,x,x,x,x
O=C(CSc1ccc(Cl)cc1)c1ccco1,87*,32,8,38*,13,0
CC(C)(C)n1nc2c(c1NC(=O)COc1ccc(Cl)cc1)CS(=O)(=O)C2,+,7,-5,72*,-1,0
CCN(CC)CCCN1C(=O)C(=O)/C(=C(/O)c2ccc(C)cc2)C1c1ccccn1 (centres undefined),3.1*,-2,0,56*,-2,0
Cc1ccc([N+](=O)[O-])cc1S(=O)(=O)Nc1ccc(C(=O)NCC2CCCO2)cc1 (centres undefined),x,-11,x,x,x,x
COc1cc(/C=C2/S/C(=N/S(=O)(=O)c3ccccc3)NC2=O)c([N+](=O)[O-])cc1OC,22,39*,3,63,2,0
CC[C@]12c3[nH]c4cc(-c5ccco5)ccc4c3CCN1C(=O)[C@@H](CC(=O)NCCN1CCOCC1)C[C@@H]2C(=O)N1CCN(C(=O)C2CC2)CC1,x,6,x,x,x,x
Cc1ccc(-c2nn(-c3ccccc3)cc2C(=O)O)o1,102*,x,11,+,1,1
SMILES,eIF4H inh,PABP1 MLLE inh,M18AAP inhibitor,PABP FP inh,eIF4E-4G inh,PERK inhibitor
COC(=O)/C=c1/s/c(=C(/C#N)C(=O)N2CCOCC2)n(-c2ccccc2)c1=O,-10,27,9,0,-1,0
CC1CCN(C(=O)Cn2c(=O)n(-c3ccc(F)cc3)c(=O)c3sccc32)CC1,0,3,4,-8,4,1
CC(C)CN1CCN=C1Nc1ccccc1,-9,-1,-10,14,x,x
COc1ccc(CNC(=O)CSc2nc3ccccc3n2C(C)=O)cc1,-12,-27,-9,-6,x,x
COc1ccc(S(=O)(=O)NC2CC2)cc1Cl,5,0,-2,10,x,x
O=C(C1=C[C@@H]2[C@H]3C(=O)N(c4ccccc4Cl)C(=O)[C@H]3[C@@H](C(=O)c3ccc(Cl)cc3)N2C=C1)c1ccccc1,52*,x,8,12,-1,-1
CCOC(=O)CNC(=O)CSc1nnc(C)c(=O)[nH]1,3,3,-3,-11,3,0
O=C(NNC(=O)c1ccccc1O)c1ccco1,5,2,19,-12,0,0
CCc1ccc2cccc3c2c1N=CN3C,x,13,x,x,x,x
Cc1nn(-c2ccccc2)c(C)c1C(=O)NCc1ccc(F)cc1,3,16,3,-4,24,0
Cc1ccc(F)cc1CNC(=O)C1CCC(=O)N(C2CC2)C1 (centres undefined),6,6,-15,-1,x,x
COc1cc(N=c2ssnc2Cl)c(OC)cc1Cl,-2,16,29*,14,73*[fluorescence artefact?],0
Cc1c(C(=O)NC(=S)Nc2ccc3c4c(cccc24)CC3)cccc1[N+](=O)[O-],26,42*,5,1,3,1
Cc1ccc(N2CCN(C(=S)c3ccc(-c4cccc([N+](=O)[O-])c4)o3)CC2)cc1,-2,29,30*,0,5,0
O=C(c1ccc2ncsc2c1)N1CCCCC1,0,20,-1,-1,x,x
COc1cc(/C=C(\C#N)C(=O)NCC2CCCO2)c([N+](=O)[O-])cc1OC (centres undefined),0,-78,30*,19,0,0
COc1cc2c(C#N)c(N3CCN(C)CC3)nc(N)c2c(N)n1,105*,3,5,120*,-8,0
CSc1ccc(C=NNc2ccc(S(=O)(=O)Nc3ccccc3C(=O)O)cc2[N+](=O)[O-])cc1,x,-6,x,x,x,x
Cc1ccc(NC(=O)c2cc(N3C(=O)C=CC3=O)ccc2Cl)cc1C,u,24,8,+,11,1
Cc1cc(C(=O)NC2CCCCC2)c(C)o1,x,16,x,x,x,x
O=c1[nH]c(C(Cl)Cl)nc2sc3c(c12)CCN(Cc1ccccc1)C3,78*,11,7,12*,10,1
O=C(c1coc(=O)c(Br)c1)N1CCC(C(O)(c2ccccc2)c2ccccc2)CC1,6,-22,-2,6,5,1
CCOC(=O)C1=C(O)/C(=C/c2ccc(-c3ccccc3C(=O)O)o2)SC1=Nc1ccc(C)cc1,x,-110,x,x,x,x
COc1ccc(C)cc1S(=O)(=O)N(CC(=O)Nc1cc([N+](=O)[O-])ccc1C)c1ccc(C)c(C)c1,+,-2,-2,51*,-2,1

# Bioassay records as filed in PubChem BioAssay.
